The record followed here is the antibiotic and cytotoxicity screens of Wong et al. (2023).

Structures are written as SMILES. Among all 39,000 compounds or so, about 3,300 (8.5%) were called active. This excerpt belongs to a sample that is enriched for actives.

This test has as its system HepG2. Briefly: cytotoxicity call (relative viability < 0.9). Conditions: 10 µM.
As to `O=C(C[C@H]1CC[C@@H]2[C@H](COC[C@H](O)CN2CC2CCOCC2)O1)N1CCOCC1`, the cytotoxicity call is “inactive”.

In the case of `C[C@H]1CN([C@@H](C)CO)C(=O)c2cccc(NC(=O)CCCCCC(=O)Nc3ccccc3N)c2O[C@@H]1CN(C)S(=O)(=O)c1cn(C)cn1`, the cytotoxicity call was “inactive”.

As to `CO[C@@H]1[C@@H](O[C@@H]2O[C@H](C)[C@@H](O[C@H]3C[C@@](C)(O)[C@@H](O)[C@H](C)O3)[C@H](N(C)C)[C@H]2O)[C@@H](CC=O)C[C@@H](C)[C@@H](O[C@H]2CC[C@H](N(C)C)[C@@H](C)O2)/C=C/C=C/CC(C)OC(=O)C[C@H]1OC(C)=O` (stereo not given in full), the cytotoxicity call was “inactive”.

With `COc1cccc(C#Cc2ccc([C@@H]3[C@@H](CO)N4C(=O)CN(S(=O)(=O)c5ccccc5C)C[C@H]34)cc2)c1`, the cytotoxicity call was “inactive”.

As for `C[C@H]1CN([C@@H](C)CO)S(=O)(=O)c2ccc(C#Cc3ccccc3)cc2O[C@@H]1CN(C)S(C)(=O)=O`, the cytotoxicity call was “inactive”.

Consider `COc1ccc(CNC(=O)C[C@@H]2C[C@H]3c4cc(NS(=O)(=O)c5ccc(F)cc5)ccc4O[C@H]3[C@@H](CO)O2)cc1`, for which the cytotoxicity call is “inactive”.

Regarding `COc1ccc(NC(=O)Nc2ccc3c(c2)C(=O)N([C@@H](C)CO)C[C@@H](C)[C@@H](CN(C)Cc2ccc(Cl)c(Cl)c2)OCCCC[C@@H](C)O3)cc1`, the cytotoxicity call was “active”.

With `O=C(CN1CCOCC1)N[C@H]1CC[C@@H](CCNS(=O)(=O)c2ccccc2F)O[C@@H]1CO`, the cytotoxicity call is “inactive”.

Regarding `NCC[C@H]1CC[C@H](NC(=O)C2CC2)[C@H](CO)O1`, the cytotoxicity call was “inactive”.

`S=c1[nH]c2ccccc2s1`: the cytotoxicity call was “inactive”.

Take `C[C@@H]1CCCCO[C@@H](CN(C)S(=O)(=O)c2ccccc2)[C@H](C)CN([C@H](C)CO)C(=O)c2cc(NC(=O)CCC(F)(F)F)ccc2O1`: the cytotoxicity call was “inactive”.

On to `CCOC(=O)CC(=O)N1CCSC1COc1ccccc1OC` (stereo not given), for which the cytotoxicity call was “active”.

With `COc1ccc(CN(C)C[C@@H]2OCCCC[C@@H](C)Oc3ccc(NS(=O)(=O)c4ccc(OC)cc4)cc3C(=O)N([C@H](C)CO)C[C@@H]2C)cc1`, the cytotoxicity call was “inactive”.

For the molecule `CC(C)NCCCC[C@H](NC(=O)[C@H]1CCC(=O)N[C@@H](Cc2ccccc2)C(=O)N[C@H](Cc2ccc(O)cc2)C(=O)N[C@@H](CCCCNC(C)C)C(=O)N[C@H](CCCN=C(N)N)C(=O)N[C@@H](Cc2ccc3ccccc3c2)C(=O)NCC(=O)N1)C(N)=O`, the cytotoxicity call was “inactive”.

For the molecule `C[C@H]1CCCCO[C@H](CN(C)S(=O)(=O)c2ccc(Cl)cc2)[C@@H](C)CN([C@@H](C)CO)C(=O)c2cc(NS(=O)(=O)c3cccs3)ccc2O1`, the cytotoxicity call is “inactive”.

For `COc1ccc([C@@H](NC(=O)C2CCN(CCOc3ccc(Cl)cc3Cl)CC2)c2ccccn2)cc1`, the cytotoxicity call was “inactive”.

As for `COc1ccc(NC(=O)N(C)C[C@H]2Oc3ccc(NC(=O)Nc4ccc(C(F)(F)F)cc4)cc3C(=O)N([C@H](C)CO)C[C@@H]2C)cc1`, the cytotoxicity call was “inactive”.

As for `COc1ccc(cc1)CN1C[C@]2(CN(C2)C(=O)Cc2ccncc2)c2c([nH]c3cc(ccc23)OC)[C@@H]1CO`, the cytotoxicity call was “inactive”.

Consider `CC(C)NC(=O)N(C)C[C@H]1Oc2ccc(NC(=O)Nc3ccc4c(c3)OCO4)cc2C(=O)N([C@@H](C)CO)C[C@@H]1C`, for which the cytotoxicity call was “inactive”.

On to `CC1NC(=O)C2CCCN2C(=O)C(CC(N)=O)NC(=O)C2CSSCC(N)C(=O)NC3CSSCC(NC1=O)C(=O)NC(C(C)O)C(=O)NCC(=O)NC(C(=O)NC(Cc1ccc(O)cc1)C(=O)O)CSSCC(NC(=O)C(Cc1ccc(O)cc1)NC(=O)C(CCC(=O)O)NC3=O)C(=O)N2` (stereo not given), for which the cytotoxicity call was “inactive”.

Turning to `C[C@@H]1CN([C@@H](C)CO)C(=O)Cc2cc(NC(=O)Nc3ccccc3)ccc2O[C@H]1CN(C)Cc1ccc(Cl)c(Cl)c1`, the cytotoxicity call was “inactive”.

Regarding `COc1cc2c(cc1OC)CN(C(=O)[C@H]1[C@@H]3C(=O)O[C@@H](c4ccccc4)[C@@H](c4ccccc4)N3[C@@H](c3ccccc3OCCO)[C@]13C(=O)Nc1ccc(C#CC4(O)CCCCCC4)cc13)CC2`, the cytotoxicity call is “inactive”.

As for `C[C@@H]1CN([C@H](C)CO)S(=O)(=O)c2ccc(C#CCC3CCCC3)cc2O[C@H]1CN(C)C(=O)CN(C)C`, the cytotoxicity call was “inactive”.

As for `CON=C1CC2(CC3CC(CC=C(C)CC(C)C=CC=C4COC5C(O)C(C)=CC(C(=O)O3)C45O)O2)OC(C(C)=CC(C)C)C1C` (stereo not given), the cytotoxicity call is “active”.

`NCC(=O)NCC(=O)O`: the cytotoxicity call was “inactive”.

In the case of `C[C@H]1CN([C@@H](C)CO)C(=O)Cc2cc(NC(=O)Nc3ccccc3)ccc2O[C@H]1CN(C)Cc1ccc(-c2ccccc2)cc1`, the cytotoxicity call was “inactive”.

Take `C[C@H]1CN([C@@H](C)CO)C(=O)c2cccc(NC(=O)c3ccncc3)c2O[C@H]1CN(C)Cc1ccc(-c2ccccc2)cc1`: the cytotoxicity call was “inactive”.

In the case of `C[C@H](CO)N1C[C@H](C)[C@H](CN(C)CC2CCCCC2)Oc2ccc(NC(=O)Nc3cccc4ccccc34)cc2C1=O`, the cytotoxicity call was “inactive”.

For the molecule `C[C@H]1CCCCO[C@H](CN(C)Cc2ccc(C(=O)O)cc2)[C@@H](C)CN([C@@H](C)CO)C(=O)c2cc(NS(=O)(=O)c3ccc(Cl)cc3)ccc2O1`, the cytotoxicity call is “inactive”.

Regarding `COc1cccc(CNC(=O)c2cc3c(c(-c4cccc(-c5ccncc5)c4)n2)[C@@H](CCO)N([S@@](=O)C(C)(C)C)C3)c1`, the cytotoxicity call is “inactive”.

Turning to `Cc1cc2nc3c(=O)[nH]c(=O)nc-3n(CC(O)C(O)C(O)COP(=O)([O-])O)c2cc1C.[Na+]` (stereo not given), the cytotoxicity call is “active”.

For the molecule `CN1C(=O)c2cc(NC(=O)Nc3ccccc3F)ccc2OC[C@H]2O[C@@H](CC(=O)Nc3cccc(Cl)c3)CC[C@@H]21`, the cytotoxicity call was “active”.

In the case of `C[C@@H]1CCCCO[C@@H](CN(C)C(=O)Nc2ccc3c(c2)OCO3)[C@H](C)CN([C@H](C)CO)C(=O)c2cc(NS(=O)(=O)c3ccccc3)ccc2O1`, the cytotoxicity call was “inactive”.

For the molecule `C[C@H](CO)N1C[C@H](C)[C@H](CN(C)C(=O)c2ccccc2)Oc2cc(C#C[C@@H](C)O)ccc2S1(=O)=O`, the cytotoxicity call was “inactive”.

Consider `CC(C)(C)[S@@](=O)N1Cc2cc(C(=O)N3CCc4ccccc4C3)nc(-c3cccc(-c4cncnc4)c3)c2[C@H]1CCO`, for which the cytotoxicity call is “inactive”.

Regarding `C[C@H](CO)N1C[C@H](C)[C@@H](CN(C)Cc2ccc(C(=O)O)cc2)Oc2ccc(NC(=O)Nc3ccc(C(F)(F)F)cc3)cc2C1=O`, the cytotoxicity call was “inactive”.

As for `O=C(C[C@H]1C[C@H]2c3cc(NC(=O)Cc4ccncc4)ccc3O[C@H]2[C@H](CO)O1)NCc1cccc(F)c1`, the cytotoxicity call was “inactive”.

As to `O=C(C[C@H]1CC[C@@H]2[C@H](COC[C@H](O)CN2S(=O)(=O)c2ccc(F)cc2)O1)N[C@H]1CCN(Cc2ccccc2)C1`, the cytotoxicity call is “inactive”.

For `C[C@H](C(=O)O)N1CCCC1=O`, the cytotoxicity call is “inactive”.

Consider `CC(C)(O/N=C(\C(=O)N[C@@H]1C(=O)N2C(C(=O)O)=C(C[N+]3(CCNC(=O)c4ccc(O)c(O)c4Cl)CCCC3)CS[C@H]12)c1csc(N)n1)C(=O)O`, for which the cytotoxicity call was “inactive”.

Consider `O=c1c(O)c(-c2ccc(O)c(O)c2)oc2cc(O)ccc12`, for which the cytotoxicity call was “active”.

Take `CC(C)c1c(O)ccc2c1CC[C@H]1C(C)(C)CCC[C@]21C`: the cytotoxicity call was “active”.

`C[C@H]1CCCCO[C@@H](CN(C)C(=O)Nc2ccc(C(F)(F)F)cc2)[C@@H](C)CN([C@@H](C)CO)C(=O)c2cc(NS(=O)(=O)c3ccc(F)cc3)ccc2O1`: the cytotoxicity call is “inactive”.

Take `C[C@H]1CN([C@@H](C)CO)S(=O)(=O)c2ccc(C#Cc3ccccc3)cc2O[C@H]1CN(C)C(=O)CN(C)C`: the cytotoxicity call is “active”.

In the case of `C[C@H](CO)N1C[C@H](C)[C@@H](CN(C)Cc2ccc(Cl)c(Cl)c2)Oc2c(NS(=O)(=O)c3ccc(Cl)cc3)cccc2C1=O`, the cytotoxicity call is “inactive”.

In the case of `C[C@H]1CN([C@@H](C)CO)C(=O)Cc2cc(NC(=O)Nc3cccc4ccccc34)ccc2O[C@H]1CN(C)Cc1ccc(C(F)(F)F)cc1`, the cytotoxicity call is “active”.

Take `Cc1ccc(S(=O)(=O)N(C)C[C@H]2Oc3ccc(NC(=O)CCN4CCOCC4)cc3C(=O)N([C@@H](C)CO)C[C@H]2C)cc1`: the cytotoxicity call is “inactive”.

On to `COc1ccc(cc1)S(=O)(=O)N1C[C@]2(C1)CN([C@@H](CO)c1c2c2ccc(cc2n1C)OC)C(=O)CN(C)C`, for which the cytotoxicity call is “inactive”.

Turning to `CCC(=O)OC1C2CC3=C4CC(=O)OC(c5ccoc5)C4(C)CCC3C(C)(C2=O)C(CC(=O)OC)C1(C)C` (stereo not given), the cytotoxicity call is “inactive”.

As for `C[C@@H]1CN([C@H](C)CO)C(=O)c2cc(NS(C)(=O)=O)ccc2O[C@H]1CN(C)Cc1ccc(C(=O)Nc2ccccc2N)cc1`, the cytotoxicity call was “inactive”.

Consider `CC(C)C[C@H]1NC(=O)[C@@H](CCCN)NC(=O)[C@H](C(C)C)NC(=O)[C@H]2CCCN2C(=O)[C@@H](Cc2ccccc2)NC(=O)[C@@H](CC(C)C)NC(=O)[C@@H](CCCN)NC(=O)[C@H](C(C)C)NC(=O)[C@H]2CCCN2C(=O)[C@@H](Cc2ccccc2)NC1=O`, for which the cytotoxicity call was “active”.

`C[C@@H]1CN([C@H](C)CO)C(=O)c2cc(NS(=O)(=O)c3ccccc3)ccc2O[C@H]1CN(C)S(C)(=O)=O`: the cytotoxicity call is “active”.

Turning to `CCCN1C[C@H](C)[C@@H](OC)CN(C)C(=O)c2cc(NS(=O)(=O)c3cn(C)cn3)ccc2OC[C@H]1C`, the cytotoxicity call is “inactive”.

For `COc1cccc(S(=O)(=O)Nc2ccc3c(c2)[C@H]2C[C@H](CC(=O)N4CCCCC4)O[C@@H](CO)[C@H]2O3)c1`, the cytotoxicity call was “inactive”.

For the molecule `C[C@H]1CN([C@@H](C)CO)C(=O)Cc2cc(NC(=O)CCC(F)(F)F)ccc2O[C@@H]1CN(C)Cc1ccc(Cl)c(Cl)c1`, the cytotoxicity call is “inactive”.

With `N#Cc1ccc(CN)cc1`, the cytotoxicity call was “inactive”.

Regarding `O=C(C[C@@H]1CC[C@H](NC(=O)CN2CCOCC2)[C@@H](CO)O1)NC1CCC1`, the cytotoxicity call was “inactive”.

On to `C[C@@H]1CN([C@@H](C)CO)C(=O)c2cccc(NC(=O)C3CCCCC3)c2O[C@@H]1CN(C)C(=O)Nc1cccc2ccccc12`, for which the cytotoxicity call is “inactive”.

Turning to `O=C1N[C@@H](Cc2ccccc2)C(=O)N2[C@@H]1C[C@@H](C(=O)NCc1ccc(F)cc1)[C@H]2c1cccc(OCCO)c1`, the cytotoxicity call is “inactive”.

As to `C[C@H](CO)N1C[C@H](C)[C@H](CN(C)S(=O)(=O)c2ccc(F)cc2)Oc2c(NC(=O)Nc3cccc4ccccc34)cccc2C1=O`, the cytotoxicity call was “inactive”.

Regarding `O=C(C[C@@H]1C=C[C@@H](NC(=O)CN2CCOCC2)[C@@H](CO)O1)NCCc1ccccc1`, the cytotoxicity call is “inactive”.

`O=c1c(O)c(O)cc2cccc(O)c(O)c1-2`: the cytotoxicity call is “active”.

For `C[C@H]1CCCCO[C@@H](CN(C)Cc2ccncc2)[C@@H](C)CN([C@@H](C)CO)C(=O)c2cc(NC(=O)Nc3ccc(C(F)(F)F)cc3)ccc2O1`, the cytotoxicity call is “inactive”.

As for `CCOC(=O)C1=C(C)NC(C)=C(C(=O)OC)C1c1cccc([N+](=O)[O-])c1` (stereo not given), the cytotoxicity call was “inactive”.

As for `C[C@@H]1CN([C@@H](C)CO)C(=O)Cc2cc(NS(C)(=O)=O)ccc2O[C@@H]1CN(C)S(=O)(=O)c1cccs1`, the cytotoxicity call is “inactive”.

As for `C[C@H]1CN([C@@H](C)CO)S(=O)(=O)c2ccc(C#Cc3ccccc3)cc2O[C@@H]1CN(C)C(=O)CN(C)C`, the cytotoxicity call is “inactive”.

Consider `CCCNC(=O)Nc1ccc2c(c1)OC[C@H](C)N(C(=O)C1CCOCC1)C[C@H](C)[C@@H](OC)CN(C)C2=O`, for which the cytotoxicity call is “inactive”.

For `COc1ccc(S(=O)(=O)Nc2ccc3c(c2)CC(=O)N([C@@H](C)CO)C[C@@H](C)[C@H](CN(C)Cc2ccc(Cl)c(Cl)c2)O3)cc1`, the cytotoxicity call was “inactive”.

Take `NC1(Cc2ccc(Cl)cc2)CCN(c2ncnc3[nH]ccc23)CC1`: the cytotoxicity call was “active”.

As to `C[C@H]1CN([C@@H](C)CO)C(=O)Cc2cc(NC(=O)c3ccncc3)ccc2O[C@@H]1CN(C)S(=O)(=O)c1ccc(F)cc1`, the cytotoxicity call is “inactive”.

For `C[C@@H]1CN([C@@H](C)CO)C(=O)c2cc(NC(=O)Nc3ccccc3)ccc2O[C@@H](C)CCCCO[C@H]1CN(C)Cc1ccc(Cl)c(Cl)c1`, the cytotoxicity call is “inactive”.

On to `C[C@@H]1CCCCO[C@@H](CN(C)C(=O)Nc2ccc(F)cc2)[C@@H](C)CN([C@@H](C)CO)C(=O)c2cc(NC(=O)NC3CCCCC3)ccc2O1`, for which the cytotoxicity call is “active”.

For the molecule `C[C@@H]1CCCCO[C@@H](CN(C)Cc2ccc(Cl)c(Cl)c2)[C@@H](C)CN([C@@H](C)CO)C(=O)c2cc(NC(=O)Nc3cccc4ccccc34)ccc2O1`, the cytotoxicity call is “active”.

As for `COCC#Cc1ccc([C@@H]2[C@@H](CO)N3C(=O)CN(C(=O)C4CCOCC4)C[C@H]23)cc1`, the cytotoxicity call was “inactive”.

As to `CC(C)NC(=O)Nc1ccc2c(c1)CC(=O)N([C@H](C)CO)C[C@H](C)[C@@H](CN(C)Cc1ccc(-c3ccccc3)cc1)O2`, the cytotoxicity call is “inactive”.
